Measured values reported in the supplement of paper PMC6555819.

test system: PPARg:RXRa DBDmut IVT, anti-RXR (DBD mutation: RXRa K156A/R161A, NR concentration 270 nM, RXRa partner concentration 90 nM); experiment: PBM binding z-score (relative to random genomic background probes); higher = stronger binding; sequences stand for … in GC…GCGATTGACAGCGTAGAATGAAGG
Outline: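 On custom Agilent 4×180K arrays, double-stranded probes with 34-nt variable regions carried direct-repeat seeds, single-nucleotide variants, half-site ablations or random human genomic background. Ligand-free nuclear receptor dimers were applied for 1 h, and binding was read with antibodies against each partner (one per run). Binding z-scores come from regression-normalized fluorescence, with the random background probes as reference.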

Row | Sequence | PBM binding z-score
1 | AATACAGGGTCATCTTAGGCCAGAGTACGCACAG | 2.7
2 | TATCAAAGTTCAAAGGTAACGTAAGTATCCACAC | 0.181
3 | ATCGAAAGGTCCAAGGTGAGTATACCCACCCGAA | -0.563
4 | TACCCTAGGTCATTGGGCCAGTATAGTACGCATC | 3.2
5 | AGAATGGGGTTACCAAAGATCAGGGAAACGCTTG | 4.37
6 | AATACAGGGTGACTAGGCCAGAGTAGGTACGAAT | 2.23
7 | GTTACAGGGTCAAGGCCAGAGTACGCGTATTGAT | 3.09
8 | ATATGTAGGATAGCTGGGGTCATTCAGACTAGGC | 3.17
9 | TACCCTAGGTCATTCAGGGGCCAGTATAGAAAGC | 1.8
10 | CCTACTGGACCAAGGTCATTGATCAGTCAAAGCA | 2.03
11 | AGTCAAAGTTCATCTAGGTAACATAAGATATGCT | 1.1
12 | GCATATAGGTAATACAAGGTCAAAGTCCGATTGT | 4.1
13 | CGTCCAAGGTCAATGCTAGATCAGTGAAAGCATT | 3.16
14 | CCTACTGGGCCATTCAGAGGGCATTGATCATATG | 4.54
15 | CCTACTGGGCCGTTCAGAGGTCATTGATCATATG | 1.34
16 | TGTCAATGTTCAAAGGTAACGTAAGTATCCACAC | -0.214
17 | ATATGTAGGTTATCGGGTCATACAGTTTGCGCAT | 7.63
18 | ATATGTAGGTTACCTGGGGTCATTCAGACTAGGC | 7.37
19 | TAGCCTAGGTCATTCAGGGGCCAGCATAGAAAGC | 2.03
20 | AGTCAAAGTTGAGGACGAGGTAACGTAAAGCACG | -0.189

Row | Sequence | PBM binding z-score
21 | ACTTACGGCTCAACGAGGTTATAGCACGCGTATA | -0.0346
22 | CACACTAGGTCACAGAGGTCAAAGTCCGTGCGTA | 7.79
23 | TCTGCTAGGTCAACGTTGGTCAGCTAATCTGCTA | 3.92
24 | AGAATGAGGTTACTAAAGATCAGGGAAACGCTTG | 3.7
25 | TAGCCTAGGTCATTCAGGGGCAAGTATAGAAAGC | 1.93
26 | CCTTACGGGTCAAGGTTATAGCCCGGGTGGTACG | 1.8
27 | CCTTACGGGTTACTCCAGGTTATAGCATCGGAGT | 0.986
28 | TCTTGTAGATCGATAGAGGTTAAGAAAGTGCGCT | 0.891
29 | CCTTACGGGTCACTCCAGGTCATAGCATCGGAGT | 2.73
30 | ATATGTAGGTTAGCTGAGGTCATTCAGACTAGGC | 6.93
31 | TAGCCTAGTTCATGCGGGCCAGTATAGTGTCGGC | 0.864
32 | CAAAATAGGTCACCGGAAGGTCAAAGTCCGCATG | 7.95
33 | ATCGAAAGGTCGACCAGGTGAGTATACACCGTTT | 0.539
34 | GCTGCTAGGTCAACTGATGGTCATCTAAAGCTCG | 5.18
35 | CCTACTGGGCCAAAGGTGATTGATTCCAATGCTC | 5.69
36 | CAAACTAGGTCACAGTGGTCAAAGTCCGTGCGTA | 8.5
37 | ATATGTAGTTTATCGGGTCATTCAGTTTGCGCAT | 2.99
38 | CAAACTAGGTCACAAAAGGTCAAAGTCGAATGAC | 8.13
39 | TCTAGTTGGTCTAAGGTCACACACTCGAAATGCG | 2.2
40 | AATACAAGGTCATCGTAGGCCAGAGTACGCACAG | 3.93
